Inconclusive results are not listed. Where a call stands in place of a potency, no number is given. Active and inactive are the calls of the source. Calls follow the shape of the dose curve; as a rule, active = well fitted activation curve with a large enough effect; inconclusive = small, poorly fitted or top-dose-only effect, or another doubt; inactive = no such curve, though single readings can be large or run the other way.
Experiment: Cell Proliferation Assay against the TMD8 Cell Line (Caspase readout at 8 hrs) (AID 651713)
Conditions: TMD8 lymphoma cells, caspase activation luminescence; series mostly up to 46.1 µM
From the text: One class of targeted therapeutics showing early clinical success in killing of ABC DLBCL lines are small molecule inhibitors of the Bruton tyrosine kinase (BTK) 11. Thus, we chose to investigate what additional compounds, if any, would synergize with the BTK inhibitor Ibrutinib (PCI-32765).
Prior to any combination assays, using an NCATS developed oncology compound library called the Mechanism of Interrogation Plate (MIPE), two well studied ABC DLBCL lines (TMD8 and HBL1) were screened using a cell viability assay (CellTiterGlo) and a 12-point titration series for each single agent. These initial experiments offered insight into the concentration range that offered the best coverage of activity and non-activity to assure relevant data is generated. In addition to the viability signature associated with this library, we examined the apoptotic response of each agent versus the TMD8 line as judged by caspase 3/7 activation. Activity was assayed at both 8 and 16 hour time-points to gain an appreciation of which agents induced an apoptotic response in a reasonable timeframe from a therapeutic exposure perspective. MIPE was also assayed for single agent viability in a human mesenchymal stem cell (hMSC) line as a surrogate of each library members potential therapeutic index.
The combination plates were then generated by choosing 20 of the best compounds from this single agent screen and plated in the presence of the BTK inhibitor. The first analysis was carried out using 6x6 dose response blocks for each of the 20 compounds. […] In addition to the cell viability assay, the parallel caspase 3/7 activation and viability in hMSC assays were carried out in the 10x10 format.
A total of 500 log growing TMD8 cells are seeded per well in 5 uL of a RPMI with glutamine (or Glutamax), without phenol red plus 5% FBS and 1X Pen/Strep into 1536 -solid white high base tissue culture treated Greiner One Bio Plates (789173-F) using a multidrop combi dispenser and a small sterile cassette. Compounds and controls totaling 23nL per well (negative control DMSO and positive control 9.2 uM Bortezomib-final) are immediately added to the plates using a 1536 head pin tool from Kalypsys. The plates are then covered with stainless steel gasket lids from Kalypsys and incubated for either 8 hours at 37C under 95% relative humidity with 5% CO2. After the desired incubation time, the plates are removed and allowed to reach room temperature before 3 uL of the Caspase Glo reagent (Promega) is added using an Aurora Flying Reagent Dispenser Bioraptor. The plates are then spun at 1000 rpms to remove bubbles and incubated for 15 minutes at room temperature before read on a ViewLux using a luminescent filter with a 10 second exposure. The relative luciferase units are used to calculated percent activity using DMSO as 0% and Bortezomib as 100%.
For O=C(C1CC1)N1CC[C@@H](Cn2c(-c3ccc(-c4ccc5occc5c4)cc3)nc3cnccc32)C1, the Potency was 26.4 µM (active). With CCc1cncnc1N1CCN(Cc2nc3ccc(C(F)(F)F)cc3[nH]2)CC1 the Potency was “inactive”. With CCC(C)N(C)C(=O)c1cc2ccccc2c(-c2ccccc2Cl)n1 (stereo not given) the Potency was “inactive”. In the case of C[C@@H]1C[C@H]2[C@@H]3CCC4=CC(=O)C=C[C@]4(C)C3(F)[C@@H](O)C[C@]2(C)[C@@]1(O)C(=O)CO (stereo not given in full), the Potency is reported as “inactive”. In the case of NC(=O)c1ccc(-c2nc(-c3ccc4c(c3)OCCO4)c(-c3ccccn3)[nH]2)cc1, the Potency is reported as “inactive”. In the case of CCCCCCCc1ccc(CCc2cccc(O)c2C(=O)O)cc1, the Potency is reported as “inactive”. With CN(C)c1ccc(Nc2nc(N)n(C(=O)c3c(F)cccc3F)n2)cc1 the Potency was “inactive”. With O=C(O)CCc1ccc(NCc2cccc(Oc3ccccc3)c2)cc1 the Potency was “inactive”. In the case of Cc1[nH]c(=O)c(C#N)cc1-c1ccc2nccn2c1, the Potency is reported as “inactive”. For CS(=O)(=O)c1ccc(C(=O)Nc2ccc(Cl)c(-c3ccccn3)c2)c(Cl)c1, the Potency was “inactive”. In the case of O=C1CCCC2=C1C(c1[nH]ncc1Cl)N=C(Nc1nc3ccccc3o1)N2 (stereo not given), the Potency is reported as “inactive”. In the case of CC(=O)NC(C)c1ccc(Oc2ccc(OC(C)C)cc2)cc1 (stereo not given), the Potency is reported as “inactive”. For Cc1cc(-c2nnc3n2CCCCC3)c(C)n1-c1ccc(F)cc1, the Potency was “inactive”. For CN[C@@H](C)C(=O)N[C@H]1CCCC[C@H]2CC[C@@H](C(=O)N[C@@H](c3ccccc3)c3cn(CCCCc4ccc(CCCCn5cc([C@@H](NC(=O)[C@@H]6CC[C@@H]7CCCC[C@H](NC(=O)[C@H](C)NC)C(=O)N76)c6ccccc6)nn5)cc4)nn3)N2C1=O, the Potency was “inactive”. In the case of O=C(NOC[C@H](O)CO)c1ccc(F)c(F)c1Nc1ccc(I)cc1F, the Potency is reported as “inactive”. For c1ccc(-c2nn3c(c2-c2ccnc4cc(OCCN5CCOCC5)ccc24)CCC3)nc1, the Potency was “inactive”. In the case of CCCc1nc2c(C)cc(-c3nc4ccccc4n3C)cc2n1Cc1ccc(-c2ccccc2C(=O)O)cc1, the Potency is reported as “inactive”. In the case of CCOC(=O)C1=C[C@@]2(CC)CCCN3CCc4c(n1c1ccccc41)[C@H]32, the Potency is reported as “inactive”. For CCOc1ccc(Cc2cc([C@@H]3O[C@H](CO)[C@@H](O)[C@H](O)[C@@H]3O)ccc2Cl)cc1, the Potency was “inactive”. For N#CC[C@H](C1CCCC1)n1cc(-c2ncnc3[nH]ccc23)cn1, the Potency was “inactive”. For CN(C)c1ccc(C2Nc3ccc4ccccc4c3C3=C2C(=O)CC(C)(C)C3)cc1Br (stereo not given), the Potency was “inactive”. In the case of COc1cc2nccc(Oc3ccc(NC(=O)NC4CC4)c(Cl)c3)c2cc1C(N)=O, the Potency is reported as “inactive”. With OCCn1cc(-c2cnc3nnn(Cc4ccc5ncccc5c4)c3n2)cn1 the Potency was “inactive”. In the case of CC(C)(N)C(=O)N[C@H](COCc1ccccc1)C(=O)N1CCC2(CC1)CN(S(C)(=O)=O)c1ccccc12, the Potency is reported as “inactive”. With CCCc1nn(C)c2c(=O)[nH]c(-c3cc(S(=O)(=O)N4CCN(C)CC4)ccc3OCC)nc12 the Potency was “inactive”. With CC(C)C[C@H](NC(=O)[C@@H](O)[C@H](N)Cc1ccccc1)C(=O)O the Potency was “inactive”. With Nc1cccc(S(=O)(=O)N2CCCN(S(=O)(=O)c3ccc4c(c3)OCCO4)CC2)c1 the Potency was “inactive”. With CS(=O)(=O)c1cccc(CNc2nc(Nc3ccc4c(c3)CCC(=O)N4)ncc2C(F)(F)F)c1 the Potency was “inactive”. For COc1ccc(CC2=NN3C([C@@H](CCc4ccccc4)[C@@H](C)O)=NC(C)C3C(=O)N2)cc1OC (stereo not given in full), the Potency was “inactive”. In the case of O=C(O)[C@@H](c1ccc(OCc2ccc3ccccc3n2)cc1)C1CCCC1, the Potency is reported as “inactive”. In the case of CC(c1cc2ccccc2s1)N(O)C(N)=O (stereo not given), the Potency is reported as “inactive”. In the case of O=c1ncn2nc(Sc3ccc(F)cc3F)ccc2c1-c1c(Cl)cccc1Cl, the Potency is reported as “inactive”. In the case of Cc1oncc1C(=O)Nc1ccc(C(F)(F)F)cc1, the Potency is reported as “inactive”. With Nc1nc2ccc(OC(F)(F)F)cc2s1 the Potency was “inactive”. In the case of CC[C@H](Nc1ncnc2nc[nH]c12)c1nc2cccc(F)c2c(=O)n1-c1ccccc1, the Potency is reported as “inactive”. In the case of COc1cc(Nc2ncc3c(n2)-c2ccc(Cl)cc2C(c2c(F)cccc2OC)=NC3)ccc1C(=O)O, the Potency is reported as “inactive”. With CNC(=O)c1ccccc1Sc1ccc2c(/C=C/c3ccccn3)n[nH]c2c1 the Potency was “inactive”. In the case of COc1cc(F)c(F)c(Nc2ccc(I)cc2F)c1NS(=O)(=O)C1(C[C@H](O)CO)CC1, the Potency is reported as “inactive”. In the case of NC(=O)c1ccc(I)c([N+](=O)[O-])c1, the Potency is reported as “inactive”. In the case of Cn1cc(-c2ccc3nnc(C(F)(F)c4ccc5ncccc5c4)n3n2)cn1, the Potency is reported as “inactive”.
Potency is read from the fitted curve at half-maximal effect.
